Drawing on PubChem BioAssay (NCI), this text covers growth for 17 molecules.

Each structure is given as a SMILES string. About 83,000 compounds went through this panel and 20% of them were active in at least one assay; those are over-represented in the sample as a whole.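 The endpoint reported here, percent growth, reads 100 for growth as untreated, 0 for no net growth and -100 for all cells dead.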 Values without a mark were called inactive. Active and inactive are the calls of the source. The calls were made as follows: active = growth percent below 10; inactive = the rest.

Test systems include T-47D breast; BT-549 breast; MDA-MB-435 melanoma; SW-620 colon; MCF7 breast; HCT-116 colon; HCC-2998 colon; KM12 colon.
Holding throughout (assay): NCI-60 one-dose screen, 48 h (100 = growth as untreated, 0 = no growth, -100 = all killed)
Holding throughout (settings): 10 µM unless noted

For the molecule `O=C(Nc1ccc(Cl)cc1)Nc1nc2ccc(OC(F)(F)F)cc2o1`, the growth was 41.1% in the experiment with T-47D breast; 146% in the experiment on BT-549 breast; 112% with MDA-MB-435 melanoma; 98.4% in the experiment with SW-620 colon; 76.6% in the experiment with MCF7 breast; 85% in the experiment with HCT-116 colon. Besides, the growth with HCC-2998 colon was 140%; in the experiment on KM12 colon it was 68.3%.

For `O=C(NC1CCS(=O)(=O)C1)c1ccc(C(=O)c2ccccc2)cc1` (stereo not drawn), the growth with T-47D breast was 107%; in the experiment on BT-549 breast, 121%; in the experiment with MDA-MB-435 melanoma, 101%; in the experiment with SW-620 colon, 95.8%; in the experiment on MCF7 breast, 105%; in the experiment on HCT-116 colon, 104%. Also, the growth is 103% with HCC-2998 colon and 125% with KM12 colon.

For the molecule `COc1cc2c(cc1OC)C(CC1(O)CCCCC1)N(S(=O)(=O)c1ccc(C)cc1)CC2` (stereo not drawn), the growth was 29.7% [100 µM] with T-47D breast; -1.8% [100 µM] (active) in the experiment on BT-549 breast; -23.1% [100 µM] (active) with MDA-MB-435 melanoma; 15.6% [100 µM] in the experiment with SW-620 colon; 25.7% [100 µM] in the experiment on MCF7 breast; 9.09% [100 µM] (active) in the experiment with HCT-116 colon. In addition, the growth was 39% [100 µM] in the experiment on HCC-2998 colon and 4.08% [100 µM] (active) in the experiment with KM12 colon.

`O=C(NN1C(=O)c2cc(C(=O)O)c(C(=O)O)cc2C1=O)c1ccncc1`: the growth is 102% in the experiment on T-47D breast; 103% in the experiment with BT-549 breast; 114% with MDA-MB-435 melanoma; 101% in the experiment on SW-620 colon; 98.3% with MCF7 breast; 106% with HCT-116 colon. In addition, the growth in the experiment on HCC-2998 colon is 103%; in the experiment on KM12 colon, 111%.

Consider `CN(C)c1ccc(-n2nc3ccccc3n2)cc1`, for which the growth in the experiment with T-47D breast was 78.4%; in the experiment on BT-549 breast, 91.6%; with MDA-MB-435 melanoma, 100%; in the experiment on SW-620 colon, 95.9%; in the experiment on MCF7 breast it was 89.9%; with HCT-116 colon, 77%. In addition, the growth was 75.3% with HCC-2998 colon and 108% in the experiment on KM12 colon.

Consider `Nc1nc(Nc2ccccc2SSc2ccccc2Nc2nc(N)nc(C(Cl)(Cl)Cl)n2)nc(C(Cl)(Cl)Cl)n1`, for which the growth with T-47D breast is 15.7%; with BT-549 breast it was 54.2%; in the experiment with MDA-MB-435 melanoma, 82.9%; in the experiment with SW-620 colon, 68.1%; with MCF7 breast it was 75.7%; with HCT-116 colon, 45.8%. The growth in the experiment with HCC-2998 colon was 111%; with KM12 colon it was 43.4%.

Consider `c1cc[n+](Cc2ccnc3ccccc23)cc1`, for which the growth was 106% in the experiment with T-47D breast; 112% with BT-549 breast; 100% in the experiment with MDA-MB-435 melanoma; 50.2% in the experiment with SW-620 colon; 41.1% with MCF7 breast; 21.1% in the experiment on HCT-116 colon. Further, the growth in the experiment with HCC-2998 colon is 105%; in the experiment with KM12 colon, 103%.

On to `Cn1ccnc1C(=O)/C=C/c1ccc(C(=O)Nc2nc3ccccc3[nH]2)cc1`, for which the growth in the experiment with T-47D breast is 49.6%; in the experiment with BT-549 breast it was 5.05% (active); in the experiment on MDA-MB-435 melanoma, 18.8%; in the experiment with SW-620 colon, 5.35% (active); in the experiment with MCF7 breast, 19.5%; with HCT-116 colon it was 23.1%. The growth in the experiment with HCC-2998 colon was 45.4%; in the experiment with KM12 colon, 14.4%.

Consider `CC(=O)/C(=C/c1ccc(Cl)cc1)C(=O)c1ccccc1`, for which the growth in the experiment with T-47D breast is 83%; in the experiment on BT-549 breast it was 97.4%; in the experiment on MDA-MB-435 melanoma, 61.4%; in the experiment with SW-620 colon it was 61.3%; in the experiment with MCF7 breast, 53.1%; in the experiment on HCT-116 colon it was 66%. For the same molecule, the growth in the experiment on HCC-2998 colon is 99.2%.

Regarding `COc1ccc2c(c1)[n+](=O)c(/C=C/C(=O)c1cc(OC)c(OC)c(OC)c1)c(C)n2[O-]`, the growth is 28.3% in the experiment on T-47D breast; 73.3% with BT-549 breast; 34.6% in the experiment with MDA-MB-435 melanoma; 21.7% in the experiment on SW-620 colon; 18.1% in the experiment on MCF7 breast; 17.9% in the experiment with HCT-116 colon. In addition, the growth was 112% with HCC-2998 colon and 80.9% with KM12 colon.

For `COc1cccc(CCN2C(=O)CCC3=C2CCC3=O)c1`, the growth with T-47D breast is 102%; in the experiment on BT-549 breast, 101%; with MDA-MB-435 melanoma, 107%; in the experiment with SW-620 colon, 119%; with MCF7 breast, 103%; in the experiment on HCT-116 colon it was 97.7%. For the same molecule, the growth in the experiment with HCC-2998 colon was 104%.

With `O=C1NCCc2c1noc2-c1ccccc1`, the growth with T-47D breast is 89.3%; in the experiment on BT-549 breast, 97%; in the experiment with MDA-MB-435 melanoma it was 106%; in the experiment on SW-620 colon it was 109%; in the experiment with MCF7 breast, 92.9%; in the experiment on HCT-116 colon, 88.3%. Also, the growth in the experiment on HCC-2998 colon was 99.9%; in the experiment on KM12 colon, 103%.

As to `CC(=O)Nc1ccc(C(=O)COc2ccc(/C=C3\CCc4ccccc4C3=O)cc2)cc1`, the growth in the experiment on T-47D breast is 91%; in the experiment on BT-549 breast, 97.1%; in the experiment on MDA-MB-435 melanoma it was 122%; in the experiment on SW-620 colon, 113%; in the experiment on MCF7 breast, 122%; in the experiment on HCT-116 colon, 106%. Also, the growth in the experiment with HCC-2998 colon was 118%.

As to `Cc1ccc(OCC(=O)Nc2ccc(Oc3ccccc3)cc2)c([N+](=O)[O-])n1`, the growth in the experiment with T-47D breast is 23.4%; with BT-549 breast it was 98.5%; in the experiment with MDA-MB-435 melanoma it was 96.7%; with SW-620 colon, 96.8%; in the experiment on MCF7 breast it was 58.3%; in the experiment on HCT-116 colon, 69.8%. The growth in the experiment on HCC-2998 colon was 81.1%; with KM12 colon, 93.8%.

For `O=C(N/N=C/c1ccc(Cl)cc1Cl)c1ccccc1Nc1cccc(C(F)(F)F)c1`, the growth in the experiment on T-47D breast is 83.4%; with BT-549 breast it was -57.4% (active); in the experiment with MDA-MB-435 melanoma it was 70.7%; in the experiment on SW-620 colon it was 84.4%; in the experiment on MCF7 breast it was 280%; in the experiment on HCT-116 colon, 60.7%. The growth was 88.2% with HCC-2998 colon and 79% in the experiment on KM12 colon.

`OCc1n(Cc2ccc3ccccc3c2)cc[n+]1Cc1ccc2ccccc2c1`: the growth with T-47D breast is 31.3%; in the experiment on BT-549 breast, 31.2%; in the experiment on MDA-MB-435 melanoma, 5.53% (active); with SW-620 colon, 67.7%; in the experiment on MCF7 breast it was 61.8%; in the experiment with HCT-116 colon, 35.6%. Also, the values for the growth in the experiment on HCC-2998 colon and in the experiment with KM12 colon were 39.8% and 39.3%, respectively.

In the case of `COc1cc(-c2nc3sc4c(c3c(=O)[nH]2)CCCCCC4)cc(OC)c1OC`, the growth is 32.8% with T-47D breast; 53.1% in the experiment with BT-549 breast; -18% (active) in the experiment with MDA-MB-435 melanoma; 30.3% in the experiment on SW-620 colon; 15% in the experiment on MCF7 breast; 20.3% with HCT-116 colon. The growth in the experiment on HCC-2998 colon was -1.77% (active); in the experiment on KM12 colon, 28.6%.
